Compounds without any hit were thinned out: in the full panel of roughly 83,000, 20% have a hit.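 Testing used 96-well plates and a 48-hour single-concentration exposure. Example: -40 means 40% of the starting cells died.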 The source made the active and inactive calls. The calls were made as follows: active = growth percent below 10; inactive = the rest.
Experiments:
Experiment in all cases: NCI-60 one-dose screen, 48 h (100 = growth as untreated, 0 = no growth, -100 = all killed)
Details in all cases: 10 µM unless noted
NCI-H23 lung = system: NCI-H23 lung
NCI-H226 lung = system: NCI-H226 lung
NCI-H322M lung = system: NCI-H322M lung
HOP-62 NSCLC = system: HOP-62 NSCLC
NCI-H460 lung = system: NCI-H460 lung
HOP-92 NSCLC = system: HOP-92 NSCLC
NCI-H522 lung = system: NCI-H522 lung
A549/ATCC NSCLC = system: A549/ATCC NSCLC
786-0 renal = system: 786-0 renal
COLO 205 colon = system: COLO 205 colon

Measured: growth

Cc1cc(N2CCN(CC(=O)Nc3ccc4c(ccn4C)c3)CC2)nc(N2CCCCCC2)n1
inactive: NCI-H23 lung 99.9% | NCI-H226 lung 97.9% | NCI-H322M lung 92.9% | HOP-62 NSCLC 80.2% | NCI-H460 lung 101% | HOP-92 NSCLC 60.5% | NCI-H522 lung 73.3% | A549/ATCC NSCLC 85.3% | 786-0 renal 93.8% | COLO 205 colon 81.1%

CCCCNC(=O)CC1=C(C)/C(=C/c2[nH]c(-c3ccc[nH]3)cc2OC)N=C1C
active: NCI-H460 lung 7.8% | HOP-92 NSCLC -19.8%
inactive: NCI-H23 lung 48.6% | NCI-H226 lung 36.7% | NCI-H322M lung 50% | HOP-62 NSCLC 50.5% | NCI-H522 lung 17% | A549/ATCC NSCLC 12.4% | 786-0 renal 16.1% | COLO 205 colon 17.2%

COc1ccc(/C=N\Nc2nc(SCCC(C)C)nc(-c3ccc(OC)cc3)c2C#N)cc1
active: 786-0 renal -2.8%
inactive: NCI-H23 lung 72.1% | NCI-H226 lung 88.9% | NCI-H322M lung 80.8% | HOP-62 NSCLC 18.4% | NCI-H460 lung 13.9% | HOP-92 NSCLC 63.2% | NCI-H522 lung 60.5% | A549/ATCC NSCLC 70.9% | COLO 205 colon 68%

Cc1cn(-c2cc(NC(=O)c3cncc(C#Cc4cnc(N)c5ncccc45)c3)cc(C(F)(F)F)c2)cn1
inactive: NCI-H23 lung 43.5% | NCI-H226 lung 45.7% | NCI-H322M lung 83.4% | HOP-62 NSCLC 70.9% | NCI-H460 lung 71.2% | HOP-92 NSCLC 43.3% | NCI-H522 lung 52.2% | A549/ATCC NSCLC 88.1% | 786-0 renal 71.6% | COLO 205 colon 28.4%

COc1ccc(/C=C/C(=O)c2ccc(Nc3ccnc4cc(Cl)ccc34)cc2)cc1
inactive: NCI-H23 lung 76.2% | NCI-H226 lung 123% | NCI-H322M lung 131% | HOP-62 NSCLC 72.3% | NCI-H460 lung 101% | HOP-92 NSCLC 37.9% | NCI-H522 lung 73.3% | A549/ATCC NSCLC 103% | 786-0 renal 72.8% | COLO 205 colon 117%

COc1ccc(/C=N/NC(=O)c2ccc(-n3cc(-c4ccccc4)nn3)cc2)cc1OC
inactive: NCI-H23 lung 95.2% | NCI-H226 lung 92.7% | NCI-H322M lung 105% | HOP-62 NSCLC 101% | NCI-H460 lung 111% | HOP-92 NSCLC 94.9% | NCI-H522 lung 99.6% | A549/ATCC NSCLC 104% | 786-0 renal 98.1% | COLO 205 colon 91.7%

CCN(CC)CC(O)COc1c(Br)c(Br)c(Br)c2c1OC(C)(C)C2 (stereo not given)
inactive: NCI-H23 lung 96.1% | NCI-H226 lung 46.4% | NCI-H322M lung 60.7% | HOP-62 NSCLC 96.8% | NCI-H460 lung 27.7% | HOP-92 NSCLC 28.1% | NCI-H522 lung 145% | A549/ATCC NSCLC 132% | 786-0 renal 51.3% | COLO 205 colon 67.7%

COc1ccc(-c2nc3c(ncc4ccc(=O)[nH]c43)s2)cc1
inactive: NCI-H23 lung 78.8% | NCI-H226 lung 76.1% | NCI-H322M lung 77.7% | HOP-62 NSCLC 90.2% | NCI-H460 lung 40.8% | HOP-92 NSCLC 87.7% | NCI-H522 lung 85.3% | A549/ATCC NSCLC 56.1% | 786-0 renal 88.3% | COLO 205 colon 83.6%

CCC(=C(c1ccc(OCCN2CCCCC2)cc1)c1ccc(OCCN2CCCCC2)cc1)c1ccc(Cl)cc1
active: NCI-H23 lung -81% | NCI-H226 lung -66.4% | NCI-H322M lung -99% | HOP-62 NSCLC -73.7% | NCI-H460 lung -80.5% | HOP-92 NSCLC -83.6% | NCI-H522 lung -69.7% | A549/ATCC NSCLC -72.2% | 786-0 renal -88.8% | COLO 205 colon -66.3%

CNC(=O)c1[nH]cc(-c2ccc(OC)cc2)c1-c1cc(OC)c2c(c1OC)OCO2
inactive: NCI-H23 lung 97.6% | NCI-H226 lung 97.8% | NCI-H322M lung 96.2% | HOP-62 NSCLC 85.3% | NCI-H460 lung 105% | HOP-92 NSCLC 89.6% | NCI-H522 lung 101% | A549/ATCC NSCLC 99.1% | 786-0 renal 96.7% | COLO 205 colon 118%

CCOC(=O)c1cc(C)n(-c2ccc(C(=O)O)cc2)c1C
inactive: NCI-H23 lung 89.4% | NCI-H226 lung 98.6% | NCI-H322M lung 114% | HOP-62 NSCLC 88.1% | NCI-H460 lung 44.1% | HOP-92 NSCLC 100% | NCI-H522 lung 65.8% | A549/ATCC NSCLC 91.4% | 786-0 renal 101% | COLO 205 colon 89.8%

COc1ccc2c(c1OC)CO[C@@H]2[C@H]1c2c(cc3c(c2OC)OCO3)CCN1S(=O)(=O)c1cn(C)cn1
inactive: NCI-H23 lung 32.9% | NCI-H226 lung 73.6% | NCI-H322M lung 48% | HOP-62 NSCLC 30.9% | HOP-92 NSCLC 60.7% | NCI-H522 lung 19.4% | A549/ATCC NSCLC 21.2% | 786-0 renal 41.9%
active: NCI-H460 lung 6.13% | COLO 205 colon 0.532%

O=C(O)c1cn(C2CC2)c2cc(N3CCN(C(=O)N(c4ccccc4)c4nc(-c5ccccc5)cs4)CC3)c(F)cc2c1=O
active: NCI-H23 lung -3.61% | NCI-H226 lung 4.84% | NCI-H322M lung 2.44% | HOP-62 NSCLC -1.15% | NCI-H460 lung 2.93% | HOP-92 NSCLC -25% | NCI-H522 lung -25% | A549/ATCC NSCLC 9.6% | 786-0 renal 4.01% | COLO 205 colon -20.6%

Cc1c2cnccc2c(C)c2c1c1cc(C#N)ccc1n2C
active: NCI-H23 lung -37.4% | NCI-H226 lung -18.6% | NCI-H322M lung -16% | HOP-62 NSCLC -25.5% | NCI-H460 lung -19.7% | HOP-92 NSCLC -12.1% | NCI-H522 lung -71% | A549/ATCC NSCLC -19.8% | 786-0 renal -16.1% | COLO 205 colon -37.2%

COC12C=C/C(=C(/C(=O)OCc3ccncn3)C(=O)CCCCCCCCC3(OC)C=C/C(=C(/C(=O)OCc4ccncn4)C(=O)CCCCCCCC1)O3)O2
inactive: HOP-62 NSCLC 23%
active: NCI-H23 lung -37.2% | NCI-H226 lung -71.8% | NCI-H322M lung -76.5% | NCI-H460 lung 1.29% | HOP-92 NSCLC -53.6% | NCI-H522 lung -13.1% | A549/ATCC NSCLC 6.41% | 786-0 renal -71.2% | COLO 205 colon 3.33%

CN1CCc2nc3sc(C(N)=O)c(N)c3c(-c3cccs3)c2C1
active: HOP-92 NSCLC -7.38% | 786-0 renal 9.22% | COLO 205 colon 7.02%
inactive: NCI-H23 lung 36.2% | NCI-H226 lung 16.3% | NCI-H322M lung 40.7% | HOP-62 NSCLC 23.3% | NCI-H460 lung 30.4% | NCI-H522 lung 38.9% | A549/ATCC NSCLC 24.1%

CCCCCC(/C=N\NC(=S)N/N=C/C(=C/c1ccccc1)CCCCC)=C\c1ccccc1
inactive: NCI-H23 lung 70.6% | NCI-H226 lung 89.8% | NCI-H322M lung 61.3% | HOP-62 NSCLC 72.7% | NCI-H460 lung 57.8% | HOP-92 NSCLC 15.8% | NCI-H522 lung 40.4% | A549/ATCC NSCLC 74.8% | 786-0 renal 79.9% | COLO 205 colon 97.2%

COc1cc(C2c3cc(OC(C)=O)c(OC)cc3CC3C(=O)OCC32)ccc1OC(C)=O (stereo not given)
inactive: NCI-H23 lung 105% | NCI-H226 lung 107% | NCI-H322M lung 115% | HOP-62 NSCLC 91.8% | NCI-H460 lung 109% | HOP-92 NSCLC 53.7% | NCI-H522 lung 105% | A549/ATCC NSCLC 104% | 786-0 renal 96.4% | COLO 205 colon 119%

COc1cc(OC)c(NC(=O)c2cc3ccccc3cc2O)cc1Cl
inactive: NCI-H23 lung 10.7% | NCI-H226 lung 77% | NCI-H322M lung 40.2% | HOP-62 NSCLC 68.2% | NCI-H460 lung 11.2% | A549/ATCC NSCLC 32.1% | 786-0 renal 27.4% | COLO 205 colon 66.6%
active: HOP-92 NSCLC -31.2% | NCI-H522 lung -19.9%

COC1=CC(c2ccc[nH]2)=N/C1=C\c1[nH]c(C)c(CC(=O)NCc2ccccc2)c1C
inactive: NCI-H23 lung 23.9% | NCI-H226 lung 28.8% | NCI-H322M lung 42.7% | HOP-62 NSCLC 20.6% | NCI-H460 lung 10.9% | NCI-H522 lung 17% | A549/ATCC NSCLC 18.1%
active: HOP-92 NSCLC -7.96% | 786-0 renal -42.7% | COLO 205 colon 1.08%

C#Cc1c2c(c(OC)c3c1OCO3)[C@H]([C@H]1OC(=O)c3c1ccc(OC)c3OC)N(C)CC2
inactive: NCI-H23 lung 86% | NCI-H226 lung 98% | NCI-H322M lung 94% | HOP-62 NSCLC 71.8% | NCI-H460 lung 96% | HOP-92 NSCLC 91.2% | NCI-H522 lung 60.3% | A549/ATCC NSCLC 65.5% | 786-0 renal 95.4% | COLO 205 colon 79.7%
